The results in this text go back to PubChem BioAssay (NCI).

Structures are written as SMILES. This is part of a sample that, as a whole, favours compounds with a hit. Of some 83,000 tested, about 20% had one in any assay.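 Method: cells in 96-well plates; compound added at one concentration; 48 h incubation; percent growth measured; values under 10 scored active.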 Values without a mark were called inactive. Calls of active or inactive are those of the source.

The test system of one assay is SK-MEL-28 melanoma. The assay can be described thus: NCI-60 one-dose screen, 48 h (100 = growth as untreated, 0 = no growth, -100 = all killed). The settings on record: 10 µM unless noted.
For `O=c1cc(Cc2ccc([N+](=O)[O-])cc2)[nH]c(=O)[nH]1`, the growth was 114%. Consider `Cc1csc(NC(c2ccccc2)c2c(C)nc3ccccn23)n1` (centres undefined), for which the growth is 110%. Same read-out and setting: the same measure for `O=C1Nc2ccc3c(c2/C1=C\c1cc2c(cc1Br)OCO2)OCO3`: 19.4%; for `c1ccc(-c2nc(N3CCNCC3)c3nc(-c4ccccc4)oc3n2)cc1`: 101%. For `CCN(CC)c1ccc(CNc2ccnc3ccccc23)cc1`, the growth was 80.4%. On the same count and under the same terms, in the case of `CN(CCCCN(C[C@H]1Cc2ncccc2CN1)[C@H]1CCCc2cccnc21)C1CCC(F)(F)CC1` it was 106%; in that of `ClC(Cl)c1nc(-c2ccccc2)nc2cc(-c3ccccc3)nn12`, 107%; in that of `O=[N+]([O-])c1ccc(OCCCOc2ccccc2)cc1`, 103%.

For the molecule `N#C/C(=C1C=C/C(=N/O)C(Cl)=C/1)c1ccc(Cl)cc1`, the growth was 101%. Still for that read-out and setting: the same measure for `CCCCC(CC)OC(=O)C(Br)CC` (centres undefined): 103%; for `C=C[C@@H]1C[C@@H]2Cc3c(C)cc(C)cc3N1O2`: 101%; for `C=C[C@@H]1C[C@@H]2Cc3ccccc3N1O2`: 109%. Same read-out and setting: the same measure for `CC(=O)OC[C@]12CC[C@H]3[C@@H](C[C@H]4O[C@]45CC=CC(=O)[C@]35C)[C@]1(O)CC[C@@]2(O)[C@@](C)(O)C1CC(C)=C(C)C(=O)O1` (some centres undefined): -49.9% (active). The same measure, in the same setting: the same measure for `CO[C@H]1NC(=O)N(S(=O)(=O)c2ccc(Cl)cc2)[C@@H]1OC`: 106%; for `COC(=O)c1cc2cc(-c3ccc(OC)cc3)cnc2[nH]1`: 56.1%.

Regarding `O=C(Nc1cccc(-n2cc(-c3ccncc3)c(-c3ccc(Cl)c(O)c3)n2)c1)Nc1cc(C(F)(F)F)cc(C(F)(F)F)c1`, the growth is -62.4% (active). Still for that read-out and setting: in the case of `C[n+]1c(/C=C/c2c(O)ccc3ccccc23)ccc2ccccc21` it was 66.6%; in that of `COc1ccc(-c2cn(-c3cccc(C(=O)/C=C/c4cc(OC)c(OC)c(OC)c4)c3)c(=O)[nH]2)cc1OC`, 98.9%; in that of `C=C[C@@H]1C[C@H](O)Cc2c(C)cc(C)cc2N1`, 102%. Still for that read-out and setting: in the case of `O=C(O)Cc1cccc(=O)c(O)c1C(=O)O` it was 110%. Still for that read-out and setting: in the case of `COc1cc(/C=C/C(=O)c2ccc(Nc3ncnc4cc(OC)c(OC)cc34)cc2)cc(OC)c1` it was 114%. As to `COc1cc(/C=C/C(=O)c2cccc(-n3cc(-c4cc(OC)c(OC)c(OC)c4)[nH]c3=O)c2)cc(OC)c1OC`, the growth is 4.45% (active).

Take `COC1=C(OC)C(=O)C(CCCCCCCCCC[P+](c2ccccc2)(c2ccccc2)c2ccccc2)=C(C)C1=O`: the growth was -86.1% (active). Still for that read-out and setting: in the case of `C=C[C@@H]1C[C@H](O)Cc2ccccc2N1` it was 112%; in that of `O=S(=O)(CC(O)(c1ccccc1)c1ccccc1)CC(O)(c1ccccc1)c1ccccc1`, 86%. Same read-out and setting: the same measure for `CCN(CC)CCCC(C)Nc1c2ccc(Cl)cc2nc2cc(OC)c(OC)cc12` (centres undefined): -74.7% (active); for `CCCCCCCCCCCC(=O)NCCC[N+](C)(C)CC(=O)[O-]`: 99%. The same measure, in the same setting: in the case of `CCOC(=O)/C(C#N)=C1/C(=O)Nc2ccccc21` it was 115%; in that of `Cn1c(=O)c2[nH]c(C3CC=CCC3)nc2n(C)c1=O` (centres undefined), 117%. Regarding `O=[N+]([O-])c1cc(S(=O)(=O)Oc2ccccc2)ccc1Cl`, the growth is -18% (active). In the case of `C=C(C)[C@@H]1C[C@H](O)Cc2cc(F)ccc2N1`, the growth was 103%. Still for that read-out and setting: the same measure for `COc1ccc2c(c1)[nH]c(=O)c1c3cccc(F)c3cn21`: 61.4%; for `CN(C)c1nc2c(N)ncnc2n1C1OC(CO)C(O)C1O` (centres undefined): 122%; for `O=C1NN(C(=O)c2ccc(Cl)cc2)C(c2ccccc2)=N/C1=C\c1ccc(F)cc1`: 107%. Same read-out and setting: the same measure for `O=C1/C(=C/c2ccc(Cl)cc2)CN(Cc2cn(CCNc3ccnc4cc(Cl)ccc34)nn2)C/C1=C\c1ccc(Cl)cc1`: -100% (active); for `NC(=S)N/N=C1\CCCC(C(F)(F)F)C1` (centres undefined): 111%.

Another assay concerns SK-MEL-2 melanoma. Described as above. The settings on record: 10 µM unless noted.
For `O=c1cc(Cc2ccc([N+](=O)[O-])cc2)[nH]c(=O)[nH]1`, the growth is 94.6%. Still for that read-out and setting: the same measure for `Cc1csc(NC(c2ccccc2)c2c(C)nc3ccccn23)n1` (centres undefined): 107%; for `Cc1ccc(/C=C2\CN(C(=O)CCN3CCC(=NO)CC3)C/C(=C\c3ccc(C)cc3)C2=O)cc1`: 91.5%. Same read-out and setting: in the case of `O=C1Nc2ccc3c(c2/C1=C\c1cc2c(cc1Br)OCO2)OCO3` it was 42.4%; in that of `c1ccc(-c2nc(N3CCNCC3)c3nc(-c4ccccc4)oc3n2)cc1`, 93.3%.

Turning to `CCN(CC)c1ccc(CNc2ccnc3ccccc23)cc1`, the growth was 79.3%. Take `CN(CCCCN(C[C@H]1Cc2ncccc2CN1)[C@H]1CCCc2cccnc21)C1CCC(F)(F)CC1`: the growth is 94.6%. The same measure, in the same setting: the same measure for `ClC(Cl)c1nc(-c2ccccc2)nc2cc(-c3ccccc3)nn12`: 103%; for `O=[N+]([O-])c1ccc(OCCCOc2ccccc2)cc1`: 102%; for `N#C/C(=C1C=C/C(=N/O)C(Cl)=C/1)c1ccc(Cl)cc1`: 95.1%.

With `CCCCC(CC)OC(=O)C(Br)CC` (centres undefined), the growth is 100%. Same read-out and setting: in the case of `C=C[C@@H]1C[C@@H]2Cc3c(C)cc(C)cc3N1O2` it was 110%; in that of `C=C[C@@H]1C[C@@H]2Cc3ccccc3N1O2`, 87.8%. Regarding `CC(=O)OC[C@]12CC[C@H]3[C@@H](C[C@H]4O[C@]45CC=CC(=O)[C@]35C)[C@]1(O)CC[C@@]2(O)[C@@](C)(O)C1CC(C)=C(C)C(=O)O1` (some centres undefined), the growth was -22.6% (active). Still for that read-out and setting: the same measure for `CO[C@H]1NC(=O)N(S(=O)(=O)c2ccc(Cl)cc2)[C@@H]1OC`: 113%. The same measure, in the same setting: in the case of `COC(=O)c1cc2cc(-c3ccc(OC)cc3)cnc2[nH]1` it was 8.37% (active); in that of `O=C(Nc1cccc(-n2cc(-c3ccncc3)c(-c3ccc(Cl)c(O)c3)n2)c1)Nc1cc(C(F)(F)F)cc(C(F)(F)F)c1`, -73.7% (active). The same measure, in the same setting: in the case of `C[n+]1c(/C=C/c2c(O)ccc3ccccc23)ccc2ccccc21` it was 29.4%; in that of `COc1ccc(-c2cn(-c3cccc(C(=O)/C=C/c4cc(OC)c(OC)c(OC)c4)c3)c(=O)[nH]2)cc1OC`, 75.3%.

As to `C=C[C@@H]1C[C@H](O)Cc2c(C)cc(C)cc2N1`, the growth was 111%. On the same count and under the same terms, in the case of `O=C(O)Cc1cccc(=O)c(O)c1C(=O)O` it was 97.5%; in that of `COc1cc(/C=C/C(=O)c2ccc(Nc3ncnc4cc(OC)c(OC)cc34)cc2)cc(OC)c1`, 105%. On the same count and under the same terms, the same measure for `COc1cc(/C=C/C(=O)c2cccc(-n3cc(-c4cc(OC)c(OC)c(OC)c4)[nH]c3=O)c2)cc(OC)c1OC`: -2.34% (active); for `COC1=C(OC)C(=O)C(CCCCCCCCCC[P+](c2ccccc2)(c2ccccc2)c2ccccc2)=C(C)C1=O`: -42.7% (active).

As to `C=C[C@@H]1C[C@H](O)Cc2ccccc2N1`, the growth is 123%. On the same count and under the same terms, in the case of `CCN1C(=O)N(CC)C2C1NN=c1s/c(=C\c3cccnc3)c(=O)n12` (centres undefined) it was 51.5%; in that of `O=S(=O)(CC(O)(c1ccccc1)c1ccccc1)CC(O)(c1ccccc1)c1ccccc1`, 109%; in that of `CCN(CC)CCCC(C)Nc1c2ccc(Cl)cc2nc2cc(OC)c(OC)cc12` (centres undefined), 48%. Same read-out and setting: in the case of `CCCCCCCCCCCC(=O)NCCC[N+](C)(C)CC(=O)[O-]` it was 96.3%; in that of `CCOC(=O)/C(C#N)=C1/C(=O)Nc2ccccc21`, 122%; in that of `Cn1c(=O)c2[nH]c(C3CC=CCC3)nc2n(C)c1=O` (centres undefined), 97.6%. On the same count and under the same terms, the same measure for `O=[N+]([O-])c1cc(S(=O)(=O)Oc2ccccc2)ccc1Cl`: 87.5%; for `C=C(C)[C@@H]1C[C@H](O)Cc2cc(F)ccc2N1`: 76.8%.

`COc1ccc2c(c1)[nH]c(=O)c1c3cccc(F)c3cn21`: the growth was 63.3%. On the same count and under the same terms, the same measure for `CN(C)c1nc2c(N)ncnc2n1C1OC(CO)C(O)C1O` (centres undefined): 99.4%; for `N[C@H]1CN(C(=O)c2cc3cc(Br)c(F)c(F)c3[nH]2)C[C@@H]1O`: 102%. Same read-out and setting: the same measure for `O=C1/C(=C/c2ccc(Cl)cc2)CN(Cc2cn(CCNc3ccnc4cc(Cl)ccc34)nn2)C/C1=C\c1ccc(Cl)cc1`: -89% (active); for `NC(=S)N/N=C1\CCCC(C(F)(F)F)C1` (centres undefined): 102%.
